Assay results: PubChem BioAssay AID1159580 (chemical genetic matrix, 2015)
About 2,000 (36%) of roughly 5,500 compounds were called active. About 18% were inconclusive and are not listed. No stated cut-off is given here; in the data, active means normalized growth mostly below about 0.91 (no sharp cut-off); inconclusive means no clear call, values can overlap the other calls; inactive means mostly above about 0.92. Some of the results follow.

Assay: chemical genetic growth profiling, strain panel (AID 1159580);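 further: tested at 20 µM; growth read once vehicle control cultures reached saturation at 30 °C; 1 = growth at the plate median or of vehicle wells; lower values mean less growth of the strain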
Conditions: growth OD
[1] = S. cerevisiae deletion strains, locus YDL101C, strain DUN1, hits give low values
[2] = S. cerevisiae deletion strains, locus YHR030C, strain SLT2, hits give low values

Measured: normalized growth

COC(=O)c1ccc(Cl)cc1N(Cc1ccccc1)S(C)(=O)=O
inactive: S. cerevisiae deletion strains, locus YAL013W, strain DEP1, hits give low values 1.01 | S. cerevisiae deletion strains, locus YBR229C, strain ROT2, hits give low values 1.02 | [1] 0.998 | S. cerevisiae deletion strains, locus YDL134C, strain PPH21, hits give low values 1 | S. cerevisiae deletion strains, locus YDR150W, strain NUM1, hits give low values 0.934 | S. cerevisiae deletion strains, locus YEL061C, strain CIN8, hits give low values 1 | S. cerevisiae deletion strains, locus YGR078C, strain PAC10, hits give low values 0.992 | S. cerevisiae deletion strains, locus YGR229C, strain SMI1, hits give low values 0.999 | [2] 1.11 | S. cerevisiae deletion strains, locus YHR087W, strain rtc3, hits give low values 1 | S. cerevisiae deletion strains, locus YJL187C, strain SWE1, hits give low values 1 | S. cerevisiae deletion strains, locus YJR075W, strain HOC1, hits give low values 0.968 | S. cerevisiae deletion strains, locus YLR039C, strain RIC1, hits give low values 1.03 | S. cerevisiae deletion strains, locus YLR058C, strain SHM2 (second series), hits give low values 1.01 | S. cerevisiae deletion strains, locus YLR085C, strain ARP6, hits give low values 1.05 | S. cerevisiae deletion strains, locus YLR262C, strain YPT6, hits give low values 1 | S. cerevisiae deletion strains, locus YML094W, strain GIM5, hits give low values 1.02 | S. cerevisiae deletion strains, locus YMR219W, strain ESC1, hits give low values 1 | S. cerevisiae deletion strains, locus YMR263W, strain SAP30, hits give low values 0.929 | S. cerevisiae deletion strains, locus YNL128W, strain TEP1, hits give low values 1.02 | S. cerevisiae deletion strains, locus YNL153C, strain GIM3, hits give low values 1 | S. cerevisiae deletion strains, locus YNL298W, strain CLA4 (second series), hits give low values 1.04 | S. cerevisiae deletion strains, locus YNL322C, strain KRE1, hits give low values 0.985 | S. cerevisiae deletion strains, locus YNR030W, strain Alg12, hits give low values 1.02 | S. cerevisiae deletion strains, locus YOL006C, strain TOP1, hits give low values 1.14 | S. cerevisiae deletion strains, locus YPL055C, strain LGE1, hits give low values 0.923 | S. cerevisiae deletion strains, locus YPL241C, strain CIN2, hits give low values 1.03 | S. cerevisiae deletion strains, locus YPR135W, strain CTF4, hits give low values 1.17 | S. cerevisiae strains, strain wild type, hits give low values 1.03

CN(C(=O)N(C)c1ccc(Cl)cc1C(=O)c1ccccc1Cl)c1ccc(Cl)cc1C(=O)c1ccccc1Cl
active: S. cerevisiae deletion strains, locus YAR019C, strain CDC15, hits give low values 0.84 | S. cerevisiae deletion strains, locus YBL105C, strain PKC1, hits give low values 0.85 | S. cerevisiae deletion strains, locus YBR135W, strain CKS1, hits give low values 0.85 | S. cerevisiae deletion strains, locus YBR136W, strain MEC1, hits give low values 0.832 | S. cerevisiae deletion strains, locus YBR160W, strain CDC28, hits give low values 0.853 | S. cerevisiae deletion strains, locus YDL017W, strain CDC7, hits give low values 0.851 | S. cerevisiae deletion strains, locus YDL028C, strain MPS1, hits give low values 0.835 | [1] 0.847 | S. cerevisiae deletion strains, locus YDL108W, strain KIN28, hits give low values 0.831 | S. cerevisiae deletion strains, locus YDL132W, strain cdc53, hits give low values 0.853 | S. cerevisiae deletion strains, locus YDL214C, strain PRR2, hits give low values 0.471 | S. cerevisiae deletion strains, locus YDR052C, strain DBF4, hits give low values 0.855 | S. cerevisiae deletion strains, locus YDR054C, strain cdc34, hits give low values 0.805 | S. cerevisiae deletion strains, locus YDR226W, strain ADK1, hits give low values 0.86 | S. cerevisiae deletion strains, locus YDR477W, strain SNF1, hits give low values 0.467 | S. cerevisiae deletion strains, locus YER123W, strain YCK3, hits give low values 0.388 | S. cerevisiae deletion strains, locus YER133W, strain GLC7, hits give low values 0.447 | S. cerevisiae deletion strains, locus YFL009W, strain cdc4, hits give low values 0.848 | S. cerevisiae deletion strains, locus YFL029C, strain CAK1, hits give low values 0.828 | S. cerevisiae deletion strains, locus YFR003C, strain YPI1, hits give low values 0.85 | S. cerevisiae deletion strains, locus YFR019W, strain FAB1, hits give low values 0.577 | S. cerevisiae deletion strains, locus YFR028C, strain CDC14, hits give low values 0.841 | S. cerevisiae deletion strains, locus YGR040W, strain KSS1, hits give low values 0.462 | S. cerevisiae deletion strains, locus YGR052W, strain FMP48, hits give low values 0.46 | S. cerevisiae deletion strains, locus YGR092W, strain DBF2, hits give low values 0.242 | [2] 0.49 | S. cerevisiae deletion strains, locus YHR079C, strain IRE1, hits give low values 0.463 | S. cerevisiae deletion strains, locus YHR082C, strain KSP1, hits give low values 0.492 | S. cerevisiae deletion strains, locus YIL147C, strain SLN1, hits give low values 0.826 | S. cerevisiae deletion strains, locus YJL095W, strain BCK1, hits give low values 0.417 | S. cerevisiae deletion strains, locus YJL157C, strain FAR1, hits give low values 0.51 | S. cerevisiae deletion strains, locus YJR016C, strain ILV3, hits give low values 0.883 | S. cerevisiae deletion strains, locus YJR066W, strain TOR1 (second series), hits give low values 0.518 | S. cerevisiae deletion strains, locus YJR066W, strain TOR1, hits give low values 0.381 | S. cerevisiae deletion strains, locus YKL048C, strain ELM1, hits give low values 0.605 | S. cerevisiae deletion strains, locus YKL067W, strain YNK1, hits give low values 0.525 | S. cerevisiae deletion strains, locus YKL101W, strain HSL1, hits give low values 0.524 | S. cerevisiae deletion strains, locus YKL193C, strain SDS22, hits give low values 0.832 | S. cerevisiae deletion strains, locus YKL203C, strain TOR2, hits give low values 0.457 | S. cerevisiae deletion strains, locus YLR113W, strain HOG1, hits give low values 0.447 | S. cerevisiae deletion strains, locus YLR133W, strain CKI1, hits give low values 0.582 | S. cerevisiae deletion strains, locus YLR403W, strain SFP1, hits give low values 0.592 | S. cerevisiae deletion strains, locus YML070W, strain DAK1, hits give low values 0.446 | S. cerevisiae deletion strains, locus YMR001C, strain CDC5, hits give low values 0.838 | S. cerevisiae deletion strains, locus YMR205C, strain PFK2 (second series), hits give low values 0.549 | S. cerevisiae deletion strains, locus YMR277W, strain FCP1, hits give low values 0.825 | S. cerevisiae deletion strains, locus YNL006W, strain LST8, hits give low values 0.855 | S. cerevisiae deletion strains, locus YNL020C, strain ARK1, hits give low values 0.527 | S. cerevisiae deletion strains, locus YNL161W, strain CBK1, hits give low values 0.852 | S. cerevisiae deletion strains, locus YNL183C, strain NPR1, hits give low values 0.412 | S. cerevisiae deletion strains, locus YNL207W, strain RIO2, hits give low values 0.825 | S. cerevisiae deletion strains, locus YNL222W, strain SSU72, hits give low values 0.846 | S. cerevisiae deletion strains, locus YNL307C, strain MCK1 (second series), hits give low values 0.412 | S. cerevisiae deletion strains, locus YOL078W, strain AVO1, hits give low values 0.845 | S. cerevisiae deletion strains, locus YOL136C, strain PFK27, hits give low values 0.51 | S. cerevisiae deletion strains, locus YOR061W, strain CKA2, hits give low values 0.477 | S. cerevisiae deletion strains, locus YOR119C, strain RIO1, hits give low values 0.483 | S. cerevisiae deletion strains, locus YOR231W, strain MKK1, hits give low values 0.455 | S. cerevisiae deletion strains, locus YOR329C, strain SCD5, hits give low values 0.846 | S. cerevisiae deletion strains, locus YPL031C, strain PHO85, hits give low values 0.441 | S. cerevisiae deletion strains, locus YPL153C, strain RAD53, hits give low values 0.369 | S. cerevisiae deletion strains, locus YPL204W, strain HRR25, hits give low values 0.487 | S. cerevisiae deletion strains, locus YPL209C, strain IPL1, hits give low values 0.855 | S. cerevisiae deletion strains, locus YPL256C, strain CLN2, hits give low values 0.508 | S. cerevisiae deletion strains, locus YPR025C, strain CCL1, hits give low values 0.856 | S. cerevisiae deletion strains, locus YPR106W, strain ISR1, hits give low values 0.868 | S. cerevisiae deletion strains, strain NNK1, hits give low values 0.855 | S. cerevisiae deletion strains, strain TSCII, hits give low values 0.818
inactive: S. cerevisiae deletion strains, locus YHR205W, strain SCH9, hits give low values 0.716 | S. cerevisiae deletion strains, locus YJL128C, strain PBS2, hits give low values 0.867 | S. cerevisiae deletion strains, locus YPR111W, strain DBF20, hits give low values 0.874
